Experimental data reported in PubChem BioAssay (NCI).
This is part of a sample that, as a whole, favours compounds with a hit. Of some 79,000 tested, about 15% had one in any assay. Active and inactive are the calls of the source. No stated cut-off is given here; in the data, active means growth inhibition above about 70%; inactive means the rest.

Assays:
[1] = NCI Yeast Anticancer Drug Screen. Data for the rad52 strain (AID 147);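 further: 0% = growth of vehicle-treated control cultures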; settings: S. cerevisiae rad52 mutant growth inhibition, active compounds read high
Procedure, shortened: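 Growth of repair-deficient yeast cells was compared between compound-treated and vehicle-treated cultures to give percent inhibition.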

[2] = NCI Yeast Anticancer Drug Screen. Data for the wt1 strain (AID 149);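 further: 0% = growth of vehicle-treated wt1 cultures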; settings: S. cerevisiae wt1 strain (SPY 50644) growth inhibition, active compounds read high
Procedure, shortened: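 Growth inhibition read against vehicle controls after compound exposure of the wt1 yeast strain.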

[3] = NCI Yeast Anticancer Drug Screen. Data for the rad50 strain (AID 155);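 further: 0% = growth of vehicle-only cultures of the same strain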; settings: S. cerevisiae rad50 strain growth inhibition, active compounds read high
Procedure, shortened: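 Readout: growth inhibition relative to vehicle-treated cultures. Compound exposure was carried out in a genetically defined yeast strain deficient in DNA damage repair.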

[4] = NCI Yeast Anticancer Drug Screen. Data for the mec2-1 strain (AID 157); settings: S. cerevisiae mec2-1 strain, active compounds read high
Procedure, shortened: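 Compounds were applied to mec2-1 yeast cells. Their growth was then compared with that of vehicle-treated cultures to give growth inhibition.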

[5] = NCI Yeast Anticancer Drug Screen. Data for the rad14 strain (AID 159);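 further: 0% = growth of vehicle-treated control cultures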; settings: S. cerevisiae rad14 strain growth inhibition, active compounds read high
Procedure, shortened: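 Growth inhibition vs vehicle controls; genetically altered yeast strain (DNA damage repair defect) treated with test compounds.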

[6] = NCI Yeast Anticancer Drug Screen. Data for the sgs1 mgt1 strain (AID 161);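 further: 0% = growth of cultures given vehicle only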; settings: S. cerevisiae sgs1 mgt1 strain, active compounds read high
Procedure, shortened: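 This yeast growth screen uses a strain with defined DNA-repair lesions; compound-treated growth is compared with vehicle-treated growth.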

[7] = NCI Yeast Anticancer Drug Screen. Data for the CLN2oe strain (AID 163);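 further: 0% = growth of vehicle-only control cultures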; settings: S. cerevisiae CLN2oe strain, active compounds read high
Procedure, shortened: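 Cells of an engineered yeast line with disturbed cell-cycle regulation are treated with compound. Inhibition of growth is then calculated relative to the vehicle-treated reference.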

[8] = NCI Yeast Anticancer Drug Screen. Data for the bub3 strain (AID 167); settings: S. cerevisiae bub3 mutant strain, active compounds read high
Procedure, shortened: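 Readout: yeast growth inhibition, expressed relative to vehicle-only wells. The test organism is a mutant strain from a panel with lesions in DNA repair or checkpoint genes.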

[9] = NCI Yeast Anticancer Drug Screen. Data for the wt2 strain (AID 169);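 further: 0% = growth of vehicle-treated yeast cultures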; settings: S. cerevisiae wt2 strain growth inhibition, active compounds read high
Procedure, shortened: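 Growth of compound-treated yeast is measured and expressed as inhibition relative to vehicle-only controls.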

[10] = NCI Yeast Anticancer Drug Screen. Data for the mlh1 strain (AID 171);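 further: 0% = growth of vehicle-treated control cultures of the same strain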; settings: S. cerevisiae mlh1 strain growth inhibition, active compounds read high
Procedure, shortened: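 Test agents were incubated with yeast bearing a defined DNA damage repair or cell cycle control alteration; values are growth inhibition normalised to vehicle-treated cultures.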

[11] = NCI Yeast Anticancer Drug Screen. Data for the sgs1 strain (AID 173);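 further: 0% = growth of vehicle-only control cultures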; settings: S. cerevisiae sgs1 mutant, active compounds read high
Procedure, shortened: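 Strain with an altered DNA repair or cell cycle pathway exposed to compound. Growth then measured. Value = inhibition versus vehicle control.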

[12] = NCI Yeast Anticancer Drug Screen. Data for the mlh1 rad18 strain (AID 175); settings: S. cerevisiae mlh1 rad18 strain growth inhibition, active compounds read high
Procedure, shortened: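 A repair-deficient yeast strain is exposed to test compound, and growth is scored relative to vehicle-treated controls.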

[13] = NCI Yeast Anticancer Drug Screen. Data for the rad18 strain (AID 177); settings: S. cerevisiae rad18 mutant growth inhibition, active compounds read high
Procedure, shortened: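 DNA-repair-defective yeast; compound treatment; growth inhibition scored against vehicle.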

[14] = at 5.0 µM (retest, dose inferred, filed as 0.5)
[15] = at 50.0 µM (retest, dose inferred, filed as 5.0)

Measured: growth inhibition

COc1ccc(S(=O)(=O)N/N=C\c2cc([N+](=O)[O-])cc(I)c2O)c(OC)c1OC
active: [1]; at 100.0 µM 94% | [3]; [15] 72% | [3]; at 50.0 µM 92.9% | [3]; at 100.0 µM 95% | [4]; [15] 76% | [4]; at 50.0 µM 73% | [4]; at 100.0 µM 83% | [5]; at 100.0 µM 96% | [6]; [15] 74% | [6]; at 50.0 µM 88.3% | [7]; at 100.0 µM 93% | [8]; at 100.0 µM 86% | [9]; at 100.0 µM 93% | [10]; at 100.0 µM 88% | [11]; at 100.0 µM 97% | [12]; [15] 73% | [12]; at 50.0 µM 85.5% | [13]; at 100.0 µM 93%
inactive: [1]; at 1.2 µM 0% | [1]; at 3.7 µM 9% | [1]; at 11.0 µM 20% | [1]; at 33.0 µM 42% | [2]; at 1.2 µM -7% | [2]; at 3.7 µM -8% | [2]; at 11.0 µM -8% | [2]; at 33.0 µM 9% | [2]; at 100.0 µM 49% | [3]; at 1.2 µM -7% | [3]; at 3.7 µM -7% | [3]; [14] 10% | [3]; at 11.0 µM 23% | [3]; at 33.0 µM 64% | [4]; at 1.2 µM -2% | [4]; at 3.7 µM -6% | [4]; [14] 14% | [4]; at 11.0 µM -7% | [4]; at 33.0 µM 15% | [5]; at 1.2 µM -3% | [5]; at 3.7 µM 4% | [5]; at 11.0 µM 13% | [5]; at 33.0 µM 39% | [6]; [14] 13% | [7]; at 1.2 µM -6% | [7]; at 3.7 µM -10% | [7]; at 11.0 µM -8% | [7]; at 33.0 µM 18% | [8]; at 1.2 µM -13% | [8]; at 3.7 µM -15% | [8]; [14] 1% | [8]; at 11.0 µM -5% | [8]; at 33.0 µM 15% | [8]; [15] 68% | [8]; at 50.0 µM 25.8% | [9]; at 1.2 µM -7% | [9]; at 3.7 µM -7% | [9]; at 11.0 µM -6% | [9]; at 33.0 µM 15% | [10]; at 1.2 µM 0% | [10]; at 3.7 µM -8% | [10]; at 11.0 µM 0% | [10]; at 33.0 µM 29% | [11]; at 1.2 µM -5% | [11]; at 3.7 µM -8% | [11]; at 11.0 µM 9% | [11]; at 33.0 µM 45% | [12]; [14] 15% | [13]; at 1.2 µM -1% | [13]; at 3.7 µM 0% | [13]; at 11.0 µM 13% | [13]; at 33.0 µM 37%
